Test results reported in PubChem BioAssay (EPA / NIEHS).
Records with an inconclusive call do not appear. The source made the active and inactive calls. Rule for the calls, unless noted: active = hit-call score of the fitted dose curve at least 0.9, where 1 is the maximum; inconclusive = response in the unintended direction; inactive = score below 0.9.

Experiments:
[1] = Tanguay_ZF_120hpf_SWIM_legacy: (Legacy) Oregon State University Tanguay Lab 120 Hour Post-fertilization zebrafish Assay for Swim Bladder Malformation (AID 2283654);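 note: swim bladder malformation in each larva scored yes or no under brightfield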
Outline: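 Dechorionated wild-type Tropical 5D zebrafish embryos, one per well from 6 hpf, were statically exposed at 28C until 120 hpf in 0.64% DMSO. Swim bladder malformation scored as present/absent by brightfield microscopy; not scored in dead larvae.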

[2] = Tanguay_ZF_120hpf_TRUN_legacy: (Legacy) Oregon State University Tanguay Lab 120 Hour Post-fertilization zebrafish Assay for Truncated Body (AID 2283655)
Outline: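 Binary presence/absence of truncated body is recorded at 120 hpf by brightfield, with non-mortality endpoints skipped after death. Exposure is static from 6 hpf in sealed dark plates at 28C, using dechorionated wild-type zebrafish, 0.64% DMSO.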

[3] = Tanguay_ZF_120hpf_NC_legacy: (Legacy) Oregon State University Tanguay Lab 120 Hour Post-fertilization zebrafish Assay for Notochord and Tail Malformation (AID 2283656)
Outline: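 Dechorionated 5D zebrafish, 1/well from 6 hpf; static exposure to 120 hpf, 28C, sealed, dark; final DMSO 0.64% v/v. NC scored binary (present/absent); dead embryos not scored. Fit vs DMSO baseline, gain direction.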

[4] = Tanguay_ZF_120hpf_TR_legacy: (Legacy) Oregon State University Tanguay Lab 120 Hour Post-fertilization zebrafish Assay for Touch Response (AID 2283667)
Outline: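 Tropical 5D wild-type zebrafish embryos statically exposed to 120 hpf at 28°C, sealed and dark-covered, 0.64% DMSO final; touch response scored as present/absent by brightfield microscopy at 120 hpf. Trimethyltin chloride 5 uM positive control; dead embryos not scored.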

[5] = CCTE_Padilla_ZF_144hpf_TERATOSCORE: (Legacy) CCTE's 144 Hour Post-fertilization zebrafish Assay Teratoscore, Padilla Lab (AID 2283679; active = hit-call score of the fitted dose curve at least 0.9, where 1 is the maximum; inactive = score below 0.9;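 note: zebrafish embryos with chorions exposed by immersion from 6-8 hpf to 5 dpf with daily renewal; teratogenicity score from eye scoring of death hatching and malformations at 144 hpf; higher score means more developmental defects relative to DMSO baseline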)
Outline: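 Larvae scored by eye at 144 hpf for death, hatching and malformations after a day in clean Hanks'. Before that, daily-renewed exposure at 80 uM (0.4% DMSO, 26C) from roughly 6-8 hpf through 5 dpf, 4 embryos per chemical.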

[6] = Tanguay_ZF_120hpf_ActivityScore_legacy: (Legacy) Oregon State University Tanguay Lab 120 Hour Post-fertilization zebrafish Assay Score for Activity (AID 2283742)
Outline: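 Dechorionated Tropical 5D embryos, one per well from 6 hpf, statically exposed to 120 hpf at 28 °C in 0.64% DMSO. Mortality and malformations scored binary by brightfield microscopy; activity score combines 18 endpoints, fitted positively versus DMSO.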

O=C(CCl)c1ccccc1
outcome [1]: inactive
outcome [2]: inactive
outcome [3]: inactive
outcome [4]: inactive
AC50 [5]: 4.85 µM (active)
AC50 [6]: 1.45 µM (active)
